Values joined by “and” are separate entries in the source; they are usually repeats but may differ in a detail not shown here. Equal values may be shown once. Inconclusive results are not listed. Some structures have more than one record in an assay (separate samples or runs), and their calls can disagree. Active and inactive are the calls of the source. Calls follow the shape of the dose curve; as a rule, active = well fitted curve in the direction sought with a large enough effect in the repeat runs; inconclusive = weak or mixed curves; inactive = no such curve, though single readings can be large; an effect the other way counts as inactive or inconclusive.
Test: qHTS assay for identifying genotoxic compounds that show differential cytotoxicity against isogenic chicken DT40 cell lines with known DNA damage response pathways - wild type cell line (AID 743012); also: nearly all actives have a fitted effect of over 60% in size; also: potency is read from the fitted curve at half-maximal effect
Details: DT40 wild type chicken cells viability, CellTiter-Glo, 40 h; series mostly up to 68.4 µM; activity change, negative = cytotoxicity: at the top concentration
How it was run: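 Using parental DT40 (300 cells/well), compounds delivered in DMSO incubate 40 h at 37 C/5% CO2. CellTiter-Glo reagent then stands 30 min at room temperature, and luminescence gives cell viability.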
% is scaled to controls: 0 for no effect and ±100 for the full control effect.

Row | SMILES | activity change, negative = cytotoxicity | Potency
1 | Cc1cc(C)c(S(=O)(=O)O)cc1N=Nc1cc(S(=O)(=O)O)c2ccccc2c1O | -13.5% (inactive) | 
2 | CC(C)=CCCC(C)CC=O (configuration not stated) | -14.1% (inactive) | 
3 | CCOC(=O)C1=C(C)NC(C)=C(C(=O)OC)C1c1cccc([N+](=O)[O-])c1 (configuration not stated) |  | 26.6 µM (active)
4 | NC[C@H]1O[C@H](O[C@H]2[C@H](O)[C@@H](O[C@H]3O[C@H](CO)[C@@H](O)[C@H](N)[C@H]3O)[C@H](N)C[C@@H]2N)[C@H](O)[C@@H](O)[C@@H]1O |  | inactive
5 | CCCCCCCC/C=C\CCCCCCCC(N)=O | 1.47% (inactive) | 
6 | CCOC(=S)SSC(=S)OCC |  | inactive
7 | CCOc1cc(OCC)c(C(=O)CCC(=O)O)cc1OCC | -4.16% (inactive) | 
8 | Oc1ccc2c(c1)OCO2 |  | 54 µM (active)
9 | CCCCCc1ccc(N)cc1 | -20.7% (inactive) | 
10 | CC(=O)NCCCS(=O)(=O)O | 3.19% [at 31.4 µM] (inactive) | 
11 | O=C(c1ccc(O)cc1)c1ccc(O)cc1 | -2.87% (inactive) | 
12 | COc1ccc2[nH]c(S(=O)Cc3ncc(C)c(OC)c3C)nc2n1 (configuration not stated) |  | 29.8 µM (active)
13 | N#CCc1cccc(C(F)(F)F)c1 | -1.23% (inactive) | 
14 | O=CNc1ccccc1 | -3.45% [at 95 µM] (inactive) | 
15 | CC(=O)c1c(C)c([N+](=O)[O-])c(C(C)(C)C)c([N+](=O)[O-])c1C | -7.46% (inactive) | 
16 | CC(=O)Nc1ccc(/C=N/NC(N)=S)cc1 |  | inactive
17 | N=C(N=C(N)N)N1CCOCC1 | 9.68% [at 31.4 µM] (inactive) | 
18 | CN(C)CCCNCCCN | -8.16% (inactive) | 
19 | CCN(CC)CCNC(C(=O)OCCC(C)C)c1ccccc1 (configuration not stated) |  | 26.6 µM (active)
20 | CCC(C)N(C)C(=O)c1cc2ccccc2c(-c2ccccc2Cl)n1 (configuration not stated) |  | 15.7 µM (active)

Row | SMILES | activity change, negative = cytotoxicity | Potency
21 | O=S1(=O)c2cccc3cccc(c23)N1CCCN1CCN(c2ccc(F)cc2)CC1 |  | 18.8 µM (active)
22 | CC(C)c1cccc(C(C)C)c1NC(=O)NS(=O)(=O)c1cc(C(C)(C)O)co1 | 18.1% (inactive) | 
23 | CCOc1ccc2[nH]cc(C(=O)NCc3ccccc3)c(=O)c2n1 |  | 43.3 µM (active)
24 | CCCCOC(=O)c1ccccc1C(=O)OCC(CC)CCCC (configuration not stated) | 7.18% (inactive) | 
25 | O=C(Cl)c1ccc([N+](=O)[O-])cc1 | 0.161% (inactive) | 
26 | CNCC[C@@H](Oc1ccccc1C)c1ccccc1 |  | 16.8 µM (active)
27 | c1ccc(CNCc2ccccc2)cc1 |  | 54.5 µM (active)
28 | Cc1ccc(O)c([C@H](CCN(C(C)C)C(C)C)c2ccccc2)c1 |  | 26.6 µM (active)
29 | CCN(CC)CCc1nc(-c2ccccc2)no1 | 7.82% [at 31.4 µM] (inactive) | 
30 | CC1CCc2cc(F)cc3c(=O)c(C(=O)O)cn1c23 (configuration not stated) | 13.2% (inactive) | 
31 | CNS(=O)(=O)Cc1ccc2[nH]cc(CCN(C)C)c2c1 | 3.74% (inactive) | 
32 | CCCCOC(O)CC (configuration not stated) | 5.15% (inactive) | 
33 | CC[C@H](C)[C@H](N)C(=O)O | 11.7% (inactive) | 
34 | Nc1nc(CC(=O)O)cs1 | -0.937% [at 95 µM] (inactive) | 
35 | CCN1CCC[C@H]1CNC(=O)c1c(OC)ccc(Br)c1OC | 5.8% (inactive) | 
36 | O=C(NN1CCCC1)NS(=O)(=O)c1ccc(Cl)cc1 | 10.2% (inactive) | 
37 | CC1=CCC(C(C)C)C=C1 (configuration not stated) | -20% (inactive) | 
38 | Cc1cc(NC(=O)C(=O)O)cc(C)c1Oc1ccc(O)c2c1CCC2 | -13.1% (inactive) | 
39 | CN1CCC(OC(c2ccccc2)c2ccccc2)CC1 |  | 11.4 µM (active)

Test: qHTS assay for identifying genotoxic compounds that show differential cytotoxicity against isogenic chicken DT40 cell lines with known DNA damage response pathways - Rev3 mutant cell line (AID 743014); also: nearly all actives have a fitted effect of over 55% in size
Details: chicken DT40 Rev3-/- viability, CellTiter-Glo, 40 h; series mostly up to 68.4 µM; activity, negative = cytotoxicity: at the top concentration

Row | SMILES | activity, negative = cytotoxicity
40 | CC(=O)Nc1ccc(/C=N/NC(N)=S)cc1 | 15% (inactive)
41 | CC1CCc2cc(F)cc3c(=O)c(C(=O)O)cn1c23 (configuration not stated) | 16.2% (inactive)
42 | Nc1nc(CC(=O)O)cs1 | -6.55% [at 95 µM] (inactive)

Test: qHTS assay for identifying genotoxic compounds that show differential cytotoxicity against isogenic chicken DT40 cell lines with known DNA damage response pathways - Rad54/Ku70 mutant cell line (AID 743015); also: nearly all actives have a fitted effect of over 60% in size; also: potency is read from the fitted curve at half-maximal effect
Details: DT40 Rad54/Ku70 mutant viability, CellTiter-Glo, 40 h; series mostly up to 66.8 µM; activity change, negative = cytotoxicity: at the top concentration

Row | SMILES | activity change, negative = cytotoxicity | Potency
43 | CC(C)=CCCC(C)CC=O (configuration not stated) | 2.19% (inactive) | 
44 | NC[C@H]1O[C@H](O[C@H]2[C@H](O)[C@@H](O[C@H]3O[C@H](CO)[C@@H](O)[C@H](N)[C@H]3O)[C@H](N)C[C@@H]2N)[C@H](O)[C@@H](O)[C@@H]1O |  | inactive and 1.89 µM (active)
45 | CCCCCCCC/C=C\CCCCCCCC(N)=O | -0.266% (inactive) | 
46 | CCOc1cc(OCC)c(C(=O)CCC(=O)O)cc1OCC | 6.21% (inactive) | 
47 | CC(=O)NCCCS(=O)(=O)O |  | inactive
48 | O=C(c1ccc(O)cc1)c1ccc(O)cc1 | -0.977% (inactive) | 
49 | N#CCc1cccc(C(F)(F)F)c1 | -5.03% (inactive) | 
50 | CC(=O)c1c(C)c([N+](=O)[O-])c(C(C)(C)C)c([N+](=O)[O-])c1C | -13.1% (inactive) | 
51 | N=C(N=C(N)N)N1CCOCC1 | 14.3% [at 30.7 µM] (inactive) | 
52 | CCC(C)N(C)C(=O)c1cc2ccccc2c(-c2ccccc2Cl)n1 (configuration not stated) |  | 14 µM (active)
53 | O=S1(=O)c2cccc3cccc(c23)N1CCCN1CCN(c2ccc(F)cc2)CC1 |  | 23.7 µM (active)
54 | CC(C)c1cccc(C(C)C)c1NC(=O)NS(=O)(=O)c1cc(C(C)(C)O)co1 | -14.4% (inactive) | 
55 | CCOc1ccc2[nH]cc(C(=O)NCc3ccccc3)c(=O)c2n1 |  | 24.3 µM (active)
56 | CCCCOC(=O)c1ccccc1C(=O)OCC(CC)CCCC (configuration not stated) | -19.3% (inactive) | 
57 | CCN(CC)CCc1nc(-c2ccccc2)no1 | 7.87% [at 30.7 µM] (inactive) | 
58 | CNS(=O)(=O)Cc1ccc2[nH]cc(CCN(C)C)c2c1 | 9.4% (inactive) | 
59 | CC[C@H](C)[C@H](N)C(=O)O | 8.91% (inactive) | 
60 | CCN1CCC[C@H]1CNC(=O)c1c(OC)ccc(Br)c1OC | 7.35% (inactive) | 
61 | Cc1cc(NC(=O)C(=O)O)cc(C)c1Oc1ccc(O)c2c1CCC2 | -1.15% (inactive) | 
62 | CN1CCC(OC(c2ccccc2)c2ccccc2)CC1 |  | 11.4 µM (active)

Source: PubChem BioAssay (Tox21)
